For 109 molecules, Potency results are on record in PubChem BioAssay AID686978 (National Center for Advancing Translational Sciences (NCATS), 2013).

Each structure is given as a SMILES string. Screen size: about 420,000 compounds; about 64,000 (15%) were called active. Inconclusive results (about 27%) are left out. Calls follow the shape of the dose curve; as a rule, active = well fitted inhibition curve with a large enough effect; inconclusive = small, poorly fitted or top-dose-only effect; inactive = flat fitted curve, though single readings scatter. Only a sample is shown. Entries that show only a call come without a potency.
Potency is read from the fitted curve at half-maximal effect.

The nature of the test: qHTS for Inhibitors of human tyrosyl-DNA phosphodiesterase 1 (TDP1): qHTS in cells in absence of CPT. Also: nearly all actives have a fitted effect of over 55% in size. The settings on record: DT40 Tdp1-/- hTDP1 cells, no CPT, ATP luminescence, 48 h; activity change, negative = growth inhibition: at 46.2 µM (top of the series). Summed up:
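A cellular qHTS used chicken DT40 cells lacking endogenous Tdp1 but carrying stably transfected human TDP1. Compounds were applied without camptothecin, and cell growth kinetics were judged by ATP-dependent luminescence after ≥48 hr.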
`O=C1CCN(Cc2ccc([N+](=O)[O-])cc2)CCN1[C@H](CO)Cc1ccccc1`: the Potency result is “inactive”.
As for `CCN(CC)S(=O)(=O)c1ccc(NC(=O)CN(c2cccc(F)c2)S(C)(=O)=O)cc1`, the Potency entry is “inactive”.
To `CC1(C)Cc2c(sc3nc4n(c(=N)c23)CCCCC4)CO1` belongs “inactive”; to `O=C(COc1cccc2c1CCNC2=O)NC1CCCCC1`, “inactive”; to `O=C(CCN1C(=O)C2CCCCC2C1=O)Nc1ccc(OC(F)F)cc1` (centres undefined), “inactive”.
The entry for `CC(=O)Nc1ccc(S(=O)(=O)Oc2ccc(/C=N/N=C3/NC(=O)C(CC(=O)O)S3)cc2)cc1` (centres undefined) is “inactive”; for `COc1ccc(-n2c(SC)nc(O)cc2=O)cc1` it is “inactive”; for `COc1cccc(N2CC(C(=O)Nc3c(C)cccc3C)CC2=O)c1` (centres undefined) it is “inactive”.
On to `OC1CN=C2Sc3ccccc3N2C1` (centres undefined), for which the Potency entry was “inactive”.
To `Cn1c(=O)c2c(nc(CN3CCOCC3)n2Cc2ccccc2)n(C)c1=O` belongs “inactive”; to `O=C(C[n+]1cc(-c2ccc(Cl)c(Cl)c2)n2c1CCC2)c1cccs1`, 18.4 µM (active); to `O=C(COc1coc(CN2CCN(c3ccccc3F)CC2)cc1=O)N1CCc2ccccc21`, “inactive”.
To `COC(=O)c1sccc1N/N=C(\C)c1ccc(F)c(Cl)c1` belongs “inactive”; to `Cc1ccc2c(c1)C1C[N+](C)(CC(=O)c3ccccc3)CCC1N2C(=O)c1ccccc1Cl` (centres undefined), “inactive”; to `CCCCN(C(=O)C1=NN(c2cc(C)ccc2C)C(=O)CC1)c1c(N)n(CCC)c(=O)[nH]c1=O`, “inactive”.
To `CC(C)(C)NC(=O)Cn1cnc([N+](=O)[O-])n1` belongs “inactive”; to `CC(=O)NC1(c2ccc(F)cc2)CCN(C(=O)c2c(F)cccc2F)CC1`, “inactive”; to `Cc1ccc(/C=C2\SC(=S)N(CCC(=O)Nc3ccc(O)cc3)C2=O)cc1`, “inactive”.
Regarding `COc1ccccc1CNC(=O)CSc1nc(=O)n(Cc2ccncc2)c2c1CCC2`, the Potency result is “inactive”.
The entry for `Cc1nc(-c2ccc(F)cc2)c(CC(=O)N(C)CC(=O)Nc2c(C)cccc2C)s1` is “inactive”.
To `COc1ccccc1/C=C/C1=NC(=C\N(C)C)/C(=O)O1` belongs 20.6 µM (active).
For `O=C1c2ccccc2S(=O)(=O)N1Cc1c(F)cccc1Cl`, the Potency entry is “inactive”.
Turning to `Cc1ccc(C)c(N2CCN(S(=O)(=O)c3c(C)[nH]c(C)c3C(=O)N3CCCC3)CC2)c1`, the Potency is 23.1 µM (active).
To `Cc1ccc(S(=O)(=O)N2CCCCC2)cc1NC(=O)CCNC(=O)c1ccccc1` belongs “inactive”; to `O=C(Cc1nc2ccccc2[nH]c1=O)c1ccc(Cl)cc1`, “inactive”.
As to `COC(=O)c1ccccc1SC1CC(=O)N(c2cccc(C)c2)C1=O` (centres undefined), the Potency is 8.2 µM (active).
To `CS(=O)(=O)N1CCC[C@@]2(CCN(c3ccncc3)C2)C1` belongs “inactive”.
To `Cc1ccc2[nH]c(=O)c(CC=C(Cl)Cl)c(C)c2c1` belongs “inactive”.
As to `CCOc1ccc(S(=O)(=O)N(CC(=O)NCCSCc2ccc(C)cc2)c2ccccc2)cc1`, the Potency result is “inactive”.
Take `Cc1ccc(/C=C2\CCn3c2nc2cc(C(=O)O)ccc2c3=O)c(C)c1`: the Potency result is “inactive”.
To `CN(C(=O)COC(=O)CCCc1c[nH]c2ccccc12)c1c(N)n(Cc2ccccc2)c(=O)[nH]c1=O` belongs “inactive”; to `Cc1cc(C(F)(F)F)c(C#N)c(SCC(=O)NC2CC2)n1`, “inactive”; to `CCCOC(=O)Nc1ccccc1C(N)=O`, “inactive”.
As for `CSc1ccc(S(=O)(=O)NCc2ccc(Cl)cc2)cc1`, the Potency result was “inactive”.
To `C/C(=N/NC(=O)CC(=O)N/N=C(\C)c1ccc([N+](=O)[O-])cc1)c1ccc([N+](=O)[O-])cc1` belongs “inactive”; to `CCc1cccc(C)c1NS(=O)(=O)c1c(C)nc2sccn2c1=O`, “inactive”; to `CC(=O)c1cccc(NC(=O)COc2ccc(S(=O)(=O)N3CCOCC3)cc2)c1`, “inactive”.
For `CCOCCCNC(=O)c1cc2c(=O)n3ccccc3nc2s1`, the Potency result is “inactive”.
The entry for `C#CCSc1nnc(-c2sc3ccccc3c2Cl)o1` is “inactive”; for `O=C(O)c1ccc(N=NN2CCOCC2)cc1` it is “inactive”; for `Cc1ccc(-c2noc(CNC(=O)c3ccoc3C)n2)cc1` it is “inactive”.
To `c1ccc(CNCc2ccc(CNCc3ccccc3)cc2)cc1` belongs 10.3 µM (active); to `CC1(C)c2[nH]c3ccccc3c2C[C@H]2C(=O)N(N)CC(=O)N21`, “inactive”; to `COc1ccc(COCCN2CCN(S(=O)(=O)c3ccccc3)CCC2=O)cc1`, “inactive”.
The figure for `O=C(C1=C[C@H](c2ccc(C(F)(F)F)cc2)C[C@H](OCc2ccc(CO)cc2)O1)N1CCN(Cc2ccccc2)CC1` is 13 µM (active); for `CC1=NNC(=O)C1CCC(=O)N/N=C\c1ccc(Cl)c(Cl)c1` (centres undefined) it is “inactive”; for `CCCCCC(=O)N1CCN(S(=O)(=O)c2ccc3c(c2)OCCCO3)CC1` it is “inactive”.
For `CCC(=O)OCCNc1nc(-c2ccccc2)nc2ccccc12`, the Potency result was “inactive”.
`C#CCCCCCCCCCCCCCCCC(=O)O`: the Potency result is “inactive”.
The entry for `O=C(O)c1ccc(NC(=O)C2CCCCC2)cc1` is “inactive”; for `CCOCCn1ccc2c(OCC(=O)NCc3ccc(C)cc3)cccc2c1=O` it is “inactive”; for `Nc1ccccc1/C=N\N=C/c1ccccc1N` it is “inactive”.
On to `N#CC1=C(N)Oc2cc(N)ccc2C1c1ccccc1` (centres undefined), for which the Potency was 18.4 µM (active).
As for `CCc1ccc(OCC2c3cc(OC)c(OC)cc3CCN2C(C)=O)cc1` (centres undefined), the Potency is 13 µM (active).
With `COc1cc(OC)cc(-c2sc3ccc(OC)cc3c2-c2ccc3cc[nH]c3c2)c1`, the Potency result was “inactive”.
To `COc1ccc(OC)c(/C=C/C(=O)OCC(=O)Nc2ccc3c(c2)OCCO3)c1` belongs 16.4 µM (active); to `CC(C)c1cc(Cn2c3ccccc3c(=O)n2C(C)Cn2cc(C3CC3)nn2)on1` (centres undefined), “inactive”.
The entry for `COc1ccc(NC(=O)CN(C)C(=O)c2cc(C)oc2C)cc1` is “inactive”; for `Cc1cc2cc3n(c2nn1)N=C(Cl)CC3` it is 11.6 µM (active).
To `CCOC(=O)CSc1nnc(CNC(=O)c2ccco2)n1-c1ccc(F)cc1` belongs “inactive”.
In the case of `COc1ccc(/C(C)=N/N2CCOCC2)c(O)c1`, the Potency result is “inactive”.
On to `COc1ccc(N2C(=O)CN=C2Nc2cccc(C)c2C)cc1OC`, for which the Potency result is “inactive”.
To `Cc1ccc(N2CCN(C3=NC(=O)/C(=C\c4cccs4)S3)CC2)cc1` belongs “inactive”; to `O=C(NCc1ccccn1)c1cc(Br)ccc1Cl`, “inactive”.
`Cc1cccc(-n2cnc(C(=O)Nc3cccnc3)c2)n1`: the Potency entry was “inactive”.
As for `Cc1ccccc1NC(=O)N1CCCC1C(=O)NCc1ccccc1` (centres undefined), the Potency entry is “inactive”.
To `COc1ccc(OC)c(NC(=O)Cc2cccs2)c1` belongs “inactive”; to `Cc1ccc(/C=C/C(=O)O)cc1S(=O)(=O)N1CCC(Cc2ccccc2)CC1`, “inactive”; to `CCOC(=O)C(Sc1ncc(C#N)c(N)n1)C(C)C` (centres undefined), “inactive”.
The figure for `CCCCC[C@@H]1C=C(C(=O)OCC)[C@H](c2ccccc2)N1S(=O)(=O)c1ccc(C)cc1` is 10.3 µM (active).
To `CCCCNS(=O)(=O)CCNCc1ccccc1OC` belongs “inactive”; to `Nc1nnnn1/N=C/c1cccc(Br)c1`, “inactive”.
Regarding `Cc1ccc(S(=O)(=O)c2c[nH]c3ccc(Cl)cc3c2=O)cc1`, the Potency result is “inactive”.
The entry for `NNC(=O)COc1ccc(C2SCCS2)cc1` is “inactive”; for `CCn1ccnc1C[C@@H]1COc2ccccc2O1` it is “inactive”; for `CC(C(=O)N1CCOCC1)N1c2cccc3cccc(c23)S1(=O)=O` (centres undefined) it is “inactive”.
With `CC1CCN(C(=O)COC(=O)c2cc(=O)[nH]c3ccccc23)CC1`, the Potency result was “inactive”.
Take `O=C(Nc1cc2ccccc2oc1=O)C1CCCCC1`: the Potency result was “inactive”.
The entry for `O=C(c1ccc(Br)o1)N1CCN(CCOc2ccccc2)CC1` is “inactive”; for `CCCCCOc1ccc(/C=C/C(=O)NCCc2nc3ccccc3[nH]2)cc1OC` it is 9.2 µM (active); for `CCCc1cc(=O)[nH]c(SCC(=O)Nc2ccc(S(=O)(=O)N3CCCC3)cc2)n1` it is “inactive”.
To `COC(=O)c1cc(NC(=O)CCc2c(C)nc3c4c(C)cc(C)nc4nn3c2C)cc(C(=O)OC)c1` belongs “inactive”; to `Cc1cc(-c2n[nH]c(=S)n2-c2ccc(C)c(C)c2)no1`, “inactive”.
For the molecule `CC(C)NC(=S)NN=C1CCCCCCCCCCC1`, the Potency is 13 µM (active).
Take `Cc1cccc(NC(=S)NCc2ccc3[nH]c4c(c3c2)CCCC4)c1`: the Potency is 18.4 µM (active).
For the molecule `Cc1ccc(-c2csc(C(C#N)=C(O)CN3CCN(C(=O)c4ccco4)CC3)n2)cc1`, the Potency entry was “inactive”.
The entry for `CCOc1c(Nc2cccc(Cl)c2)c(=O)c1=O` is “inactive”; for `CCCC12CN3CC(C)(CN(C1)C3c1ccccc1Cl)C2=O` (centres undefined) it is “inactive”.
To `COc1ccc(NC(=O)CN2C(=O)C(c3ccccc3)=NC23CCCCCC3)cc1OC` belongs 18.4 µM (active); to `Cc1ccc(C(=O)O)cc1-c1ccc(/C=C2\SC(=O)N(CC(=O)Nc3ccc4c(c3)OCO4)C2=O)o1`, “inactive”; to `CCC(=O)Nc1ccc(C(=O)CSc2nnc(CNc3ccc(Cl)cc3)o2)cc1OC`, 12.6 µM (active).
To `CC(CC(=O)O)C(=O)c1ccc(Cl)c([N+](=O)[O-])c1` (centres undefined) belongs “inactive”.
Turning to `O=c1oc(/C=C/c2ccccc2)nc2ccccc12`, the Potency result is “inactive”.
For `COc1ccc(NC(=O)C2Cc3c(-c4ccc(Cl)cc4)ccnc3O2)cc1` (centres undefined), the Potency was 13 µM (active).
Consider `COc1ccc(OCC(O)CN(C)C(=O)C(C)Oc2ccccc2)cc1` (centres undefined), for which the Potency entry is “inactive”.
To `COc1ccc(NC(C)=O)cc1NC(=O)CN1CCN(c2ccccn2)CC1` belongs “inactive”.
To `COc1ccc(OCC(=O)Nc2ccc(NC(=O)c3ccco3)c(C)c2)cc1` belongs “inactive”.
The entry for `O=C(O)c1c(Br)c(Br)c(Br)c(Br)c1C1c2ccc(O)cc2Oc2cc(O)ccc21` is “inactive”; for `CCN(CC)Cc1cc(C(C)=O)ccc1O` it is “inactive”.
With `CN(CCO)Cc1csc2ccc(Br)cc12`, the Potency result is “inactive”.
The entry for `O=C(c1ccccc1)c1ccc(OCC(O)CN2CCCC2)cc1` (centres undefined) is “inactive”.
To `Cn1c(=O)[nH]c2c(c(C(=O)O)nn2C)c1=O` belongs “inactive”; to `C[C@@H]1CCCCO[C@H](CN(C)Cc2ccccc2)[C@@H](C)CN([C@H](C)CO)C(=O)c2cc(NS(=O)(=O)c3ccc(Cl)cc3)ccc2O1`, 16.4 µM (active).
The entry for `Cc1ccc(NC(=O)CS(=O)CC(=O)N(c2ccccc2)C(C)C(=O)NC2CCCC2)cc1` (centres undefined) is “inactive”.
With `Cc1ccc2c(c1)N(CC(=O)NCCc1ccc(Cl)cc1)C(=O)c1cccnc1O2`, the Potency is 1.16 µM (active).
The entry for `O=C(O)C1C2CC2CN1C(=O)c1ccc(Cl)cc1Cl` (centres undefined) is “inactive”; for `CCCc1nn2c(=O)cc(CSCC(=O)Nc3cccc(C)c3)nc2s1` it is “inactive”; for `CCCN(C/C=C\I)[C@@H]1CCc2cccc(O)c2C1` it is 21.1 µM (active).
To `COc1ccc(CSc2nnnn2-c2ccc(C(=O)O)cc2)cc1` belongs “inactive”.
